Data on 29 molecules can be found in the supplement of paper PMC7724964.

First the molecules themselves.
B1: unnamed (peptide)
chain: WTWDSEMGIWTLANDI
B2: unnamed (peptide)
chain: SQQWSTHYPTFFELML
B3: unnamed (peptide)
chain: TQTMSWTGEKPQQWEM
B4: unnamed (peptide)
chain: STQTDSNWKMMPDGTV
B5: unnamed (peptide)
chain: TQVWPDDWWALGNYYE
B6: unnamed (peptide)
chain: GQTEFVYKQMPVSGAR
B7: unnamed (peptide)
chain: EHIQGHAPLLWEVLHS
B8: unnamed (peptide)
chain: VHRDYQLGHEWLVFIN
B9: unnamed (peptide)
chain: TQTGFGQAHMETPHSL
B10: unnamed (peptide)
chain: ATPPQLTAHPNFMMWF
B11: unnamed (peptide)
chain: QWDFSQMTWWPIEEWK
B12: unnamed (peptide)
chain: SVWWFGQTPYVLWEAS
B13: unnamed (peptide)
chain: VDQASQTWVWWAGQAY
B14: unnamed (peptide)
chain: VTDNAWPYPPVAVSQH
B15: unnamed (peptide)
chain: FLYYYGLSHNWFGDQT
B16: unnamed (peptide)
chain: ETQTPEWMGWLMESAI
B17: unnamed (peptide)
chain: PWGPYQSFSELDIKHE
B18: unnamed (peptide)
chain: DIFPTYQHFMQQYSSE
B19: unnamed (peptide)
chain: QQGIGVFQDWFNHGLI
B20: unnamed (peptide)
chain: VQTIGTWEWDHVPVEV
B21: unnamed (peptide)
chain: SSTTGDDVLNSLTEMP
B22: unnamed (peptide)
chain: HWWQDNQGYVWFQVEQ
B23: unnamed (peptide)
chain: GTQTDEIFYLREYKSM
B24: unnamed (peptide)
chain: TQTEPYKHQDQAHTRG
B25: unnamed (peptide)
chain: HADLQGLGVFEWQEPV
B26: unnamed (peptide)
chain: EYTNWYWLGYLPETVM
B27: unnamed (peptide)
chain: TQTLILDMDNMKFMTT
B28: unnamed (peptide)
chain: EMPQYMMTWYYEPDST
B29: unnamed (peptide)
chain: VQWQDQYPTFYAEMSK

Sequence of EIF2S1 9-93 S1 (domain begin residue: 9, domain end residue: 93), P05198 (P05198 whole entry, the tested form may be a part): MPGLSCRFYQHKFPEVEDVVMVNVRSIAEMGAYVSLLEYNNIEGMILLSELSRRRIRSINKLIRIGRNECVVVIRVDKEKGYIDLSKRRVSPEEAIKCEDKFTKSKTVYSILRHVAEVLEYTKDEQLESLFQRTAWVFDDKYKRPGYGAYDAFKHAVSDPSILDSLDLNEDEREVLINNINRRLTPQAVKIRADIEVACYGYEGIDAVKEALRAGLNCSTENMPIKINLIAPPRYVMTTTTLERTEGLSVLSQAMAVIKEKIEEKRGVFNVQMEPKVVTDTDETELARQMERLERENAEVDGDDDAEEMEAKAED

For the first assay, the target named is EIF2S1 9-93 S1 (domain begin residue: 9, domain end residue: 93), P05198. Put plainly: phage ELISA signal ratio (GST-PRM binding over GST background); higher = stronger binding of peptide-phage to the PRM. An outline of the steps:
(§1)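 Human peptide recognition domains were expressed in 96-well plates as fusions to the C-terminus of glutathione S-transferase (GST) and selected against an M13 phage library displaying randomized hexadecapeptides, cysteine-free and glycine-flanked, on the gene-8 major coat protein. Five selection rounds were run, and approximately 48 individual clones from rounds 4 and 5 were tested by phage ELISA. Each value is the ELISA signal on the GST-domain fusion divided by the signal on GST alone. Positive clones were sequenced.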
In general terms: An ELISA detects its analyte on a solid surface through an enzyme-linked reagent.
With B1, the “phage ELISA signal ratio” value is 20.4.

For the molecule B26, the “phage ELISA signal ratio” value is 14.6.

A further assay concerns the target PABPC1 96-174 RRM_1 (domain begin residue: 96, domain end residue: 174). The description is as above. An outline of the steps: as §1
Take B1: the “phage ELISA signal ratio” value worked out at 20.4.

A further assay concerns the target T1, ESRRA 179-423 Hormone_recep (domain begin residue: 179, domain end residue: 423), P11474.
T1 chain: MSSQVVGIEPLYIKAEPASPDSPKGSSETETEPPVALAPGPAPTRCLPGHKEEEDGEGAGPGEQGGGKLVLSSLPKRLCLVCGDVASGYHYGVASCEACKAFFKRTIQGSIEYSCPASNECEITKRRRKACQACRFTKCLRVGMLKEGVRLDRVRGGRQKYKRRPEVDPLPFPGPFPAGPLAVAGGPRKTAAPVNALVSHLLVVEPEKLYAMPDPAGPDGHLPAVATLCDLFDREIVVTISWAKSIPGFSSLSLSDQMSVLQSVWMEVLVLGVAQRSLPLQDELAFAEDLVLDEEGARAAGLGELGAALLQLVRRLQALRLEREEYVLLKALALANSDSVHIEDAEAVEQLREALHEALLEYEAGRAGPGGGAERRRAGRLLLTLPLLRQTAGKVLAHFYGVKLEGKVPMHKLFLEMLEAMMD
The assay is described as above. An outline of the steps: as §1
For B2, the “phage ELISA signal ratio” value was found to be 3.25.

For B29, the “phage ELISA signal ratio” value stood at 8.22.

In the next assay the target is T2, DYNLL2 1-89 Dynein_light (domain begin residue: 1, domain end residue: 89), Q96FJ2.
T2 chain: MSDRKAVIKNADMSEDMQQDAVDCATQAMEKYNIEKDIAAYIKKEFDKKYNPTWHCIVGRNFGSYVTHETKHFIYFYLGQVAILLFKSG
Described as above. An outline of the steps:
as §1
B3: the “phage ELISA signal ratio” value was 27.

In the case of B4, the “phage ELISA signal ratio” value amounted to 34.5.

Take B5: the “phage ELISA signal ratio” value turned out to be 32.

Regarding B6, the “phage ELISA signal ratio” value came to 33.

As for B9, the “phage ELISA signal ratio” value stood at 35.8.

Consider B13, for which the “phage ELISA signal ratio” value is 35.9.

In the case of B16, the “phage ELISA signal ratio” value worked out at 34.3.

B18: the “phage ELISA signal ratio” value was determined as 30.3.

On to B20, for which the “phage ELISA signal ratio” value is 41.

For B21, the “phage ELISA signal ratio” value worked out at 34.4.

With B23, the “phage ELISA signal ratio” value was 19.2.

B24: the “phage ELISA signal ratio” value turned out to be 26.1.

As to B27, the “phage ELISA signal ratio” value was determined as 36.6.

The target in a further assay is T3, ESRRG 219-458 Hormone_recep (domain begin residue: 219, domain end residue: 458), P62508.
T3 chain: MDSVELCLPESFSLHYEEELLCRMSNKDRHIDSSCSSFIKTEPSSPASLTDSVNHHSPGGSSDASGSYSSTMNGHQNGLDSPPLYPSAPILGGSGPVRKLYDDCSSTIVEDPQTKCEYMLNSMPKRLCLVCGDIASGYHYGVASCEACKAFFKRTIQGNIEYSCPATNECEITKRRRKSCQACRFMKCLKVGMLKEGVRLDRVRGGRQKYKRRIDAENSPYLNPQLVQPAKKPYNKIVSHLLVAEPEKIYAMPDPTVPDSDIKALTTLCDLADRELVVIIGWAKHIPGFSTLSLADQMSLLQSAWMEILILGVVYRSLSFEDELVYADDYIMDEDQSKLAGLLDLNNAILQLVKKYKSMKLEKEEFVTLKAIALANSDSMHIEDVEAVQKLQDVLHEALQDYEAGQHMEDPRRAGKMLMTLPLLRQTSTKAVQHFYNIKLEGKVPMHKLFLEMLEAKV
Described as above. An outline of the steps: as §1
B7: the “phage ELISA signal ratio” value came to 10.8.

Consider B8, for which the “phage ELISA signal ratio” value was determined as 13.1.

For another assay, the target named is PCMT1 1-227 PCMT (domain begin residue: 1, domain end residue: 227), P22061. The assay is described as above. An outline of the steps: as §1
Sequence of PCMT1 1-227 PCMT (domain begin residue: 1, domain end residue: 227), P22061 (P22061 whole entry): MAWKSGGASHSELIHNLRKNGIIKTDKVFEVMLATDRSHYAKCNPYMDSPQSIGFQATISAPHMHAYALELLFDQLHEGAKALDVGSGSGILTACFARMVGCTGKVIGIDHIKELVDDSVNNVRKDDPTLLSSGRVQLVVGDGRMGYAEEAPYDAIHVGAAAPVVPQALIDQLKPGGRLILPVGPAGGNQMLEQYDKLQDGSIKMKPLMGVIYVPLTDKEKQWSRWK
Regarding B7, the “phage ELISA signal ratio” value turned out to be 10.8.

Regarding B8, the “phage ELISA signal ratio” value is 13.1.

A further assay deals with T4, EEF1A1 244-333 GTP_EFTU_D2 (domain begin residue: 244, domain end residue: 333), P68104.
T4 chain: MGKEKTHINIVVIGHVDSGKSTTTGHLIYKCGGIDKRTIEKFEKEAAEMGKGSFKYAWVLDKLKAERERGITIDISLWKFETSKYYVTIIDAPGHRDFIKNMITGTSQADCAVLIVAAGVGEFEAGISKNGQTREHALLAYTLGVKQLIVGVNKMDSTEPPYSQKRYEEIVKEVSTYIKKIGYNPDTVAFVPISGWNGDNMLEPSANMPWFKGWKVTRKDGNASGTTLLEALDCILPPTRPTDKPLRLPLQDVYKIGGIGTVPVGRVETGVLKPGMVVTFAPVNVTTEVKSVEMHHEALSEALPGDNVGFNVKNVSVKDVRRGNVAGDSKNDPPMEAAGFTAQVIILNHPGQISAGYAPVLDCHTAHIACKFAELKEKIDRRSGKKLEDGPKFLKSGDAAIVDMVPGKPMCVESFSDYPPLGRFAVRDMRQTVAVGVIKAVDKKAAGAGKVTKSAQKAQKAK
Described as above. An outline of the steps: as §1
In the case of B10, the “phage ELISA signal ratio” value is 8.96.

The target of another assay is EGFR 334-495 Recep_L_domain (domain begin residue: 334, domain end residue: 495), P00533. The assay is described as above. An outline of the steps:
as §1
B11: the “phage ELISA signal ratio” value was 13.3.

The target of a further assay is EIF4E 2-217 IF4E (domain begin residue: 2, domain end residue: 217), P06730. The description is as above. An outline of the steps: as §1
Sequence of EIF4E 2-217 IF4E (domain begin residue: 2, domain end residue: 217), P06730 (P06730 whole entry): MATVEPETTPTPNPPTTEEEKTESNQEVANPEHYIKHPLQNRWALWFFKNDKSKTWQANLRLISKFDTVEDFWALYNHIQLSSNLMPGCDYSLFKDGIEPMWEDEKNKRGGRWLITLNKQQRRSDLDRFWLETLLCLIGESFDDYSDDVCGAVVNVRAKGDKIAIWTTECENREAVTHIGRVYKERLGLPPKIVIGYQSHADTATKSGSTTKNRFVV
Turning to B12, the “phage ELISA signal ratio” value was determined as 7.15.

As to B15, the “phage ELISA signal ratio” value came out at 7.6.

A further assay concerns the target T5, ENAH 9-116 WH1 (domain begin residue: 9, domain end residue: 116), Q8N8S7.
T5 chain: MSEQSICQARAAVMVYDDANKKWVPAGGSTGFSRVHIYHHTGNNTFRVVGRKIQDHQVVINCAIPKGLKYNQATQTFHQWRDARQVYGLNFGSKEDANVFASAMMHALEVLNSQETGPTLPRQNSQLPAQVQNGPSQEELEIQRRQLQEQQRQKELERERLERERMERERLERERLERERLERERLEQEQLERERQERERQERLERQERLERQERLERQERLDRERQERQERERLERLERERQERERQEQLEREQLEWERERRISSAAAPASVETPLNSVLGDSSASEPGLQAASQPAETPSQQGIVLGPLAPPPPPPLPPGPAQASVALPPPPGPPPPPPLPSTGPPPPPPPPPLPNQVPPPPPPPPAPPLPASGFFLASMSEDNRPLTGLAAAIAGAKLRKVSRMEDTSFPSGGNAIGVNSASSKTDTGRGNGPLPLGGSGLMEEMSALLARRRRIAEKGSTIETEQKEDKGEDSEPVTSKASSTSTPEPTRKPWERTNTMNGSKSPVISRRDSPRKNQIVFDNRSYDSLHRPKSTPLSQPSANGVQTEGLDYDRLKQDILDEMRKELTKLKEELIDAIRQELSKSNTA
The description is as above. An outline of the steps: as §1
With B14, the “phage ELISA signal ratio” value amounted to 7.69.

A further assay has as its target T6, EEF1A2 240-332 GTP_EFTU_D2 (domain begin residue: 240, domain end residue: 332), Q05639.
T6 chain: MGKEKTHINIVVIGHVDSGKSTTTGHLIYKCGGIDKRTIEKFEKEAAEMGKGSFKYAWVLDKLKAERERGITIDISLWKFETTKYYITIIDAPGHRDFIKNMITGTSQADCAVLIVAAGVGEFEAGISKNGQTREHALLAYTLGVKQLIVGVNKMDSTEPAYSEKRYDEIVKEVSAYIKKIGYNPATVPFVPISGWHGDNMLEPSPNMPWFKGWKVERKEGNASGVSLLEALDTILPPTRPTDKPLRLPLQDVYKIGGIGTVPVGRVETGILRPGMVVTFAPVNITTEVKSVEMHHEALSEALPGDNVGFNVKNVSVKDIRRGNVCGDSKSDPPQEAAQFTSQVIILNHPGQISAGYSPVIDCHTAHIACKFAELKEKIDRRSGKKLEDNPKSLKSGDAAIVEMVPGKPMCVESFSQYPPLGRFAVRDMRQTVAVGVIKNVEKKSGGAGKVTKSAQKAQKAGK
The description is as above. An outline of the steps: as §1
Consider B17, for which the “phage ELISA signal ratio” value worked out at 17.3.

As for B22, the “phage ELISA signal ratio” value is 5.34.

The target in a further assay is T7, FKBP3 109-224 FKBP_C (domain begin residue: 109, domain end residue: 224), Q00688.
T7 chain: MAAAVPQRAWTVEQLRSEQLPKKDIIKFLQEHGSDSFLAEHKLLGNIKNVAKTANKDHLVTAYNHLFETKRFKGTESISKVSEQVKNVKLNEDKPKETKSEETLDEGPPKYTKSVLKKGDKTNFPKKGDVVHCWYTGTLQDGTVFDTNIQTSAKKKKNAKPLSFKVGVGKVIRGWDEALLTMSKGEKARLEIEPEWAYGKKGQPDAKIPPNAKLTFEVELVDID
The description is as above. An outline of the steps:
as §1
B19: the “phage ELISA signal ratio” value was 9.64.

Consider B25, for which the “phage ELISA signal ratio” value was found to be 12.6.

In the next assay the target is EIF4A1 29-237 DEAD (domain begin residue: 29, domain end residue: 237), P60842. The description is as above. An outline of the steps: as §1
Sequence of EIF4A1 29-237 DEAD (domain begin residue: 29, domain end residue: 237), P60842 (P60842 whole entry): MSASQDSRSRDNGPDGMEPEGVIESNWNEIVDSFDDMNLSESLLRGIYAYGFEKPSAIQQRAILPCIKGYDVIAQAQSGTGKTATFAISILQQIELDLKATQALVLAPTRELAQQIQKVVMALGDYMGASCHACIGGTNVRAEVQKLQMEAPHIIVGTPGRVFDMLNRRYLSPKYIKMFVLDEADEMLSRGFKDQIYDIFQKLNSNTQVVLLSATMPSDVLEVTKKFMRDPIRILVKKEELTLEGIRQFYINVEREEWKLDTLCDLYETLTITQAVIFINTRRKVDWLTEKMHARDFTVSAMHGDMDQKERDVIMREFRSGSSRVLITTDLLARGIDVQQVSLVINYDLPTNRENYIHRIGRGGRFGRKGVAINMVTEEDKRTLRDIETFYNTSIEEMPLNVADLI
With B28, the “phage ELISA signal ratio” value amounted to 5.95.
